Laboratory results published in PubChem BioAssay (Tox21).
Where “and” joins values, the source holds several entries; their conditions need not be identical. Equal entries are not always repeated. A number with no mark means an inactive call. Records with an inconclusive call do not appear. A call without a number means that no potency is given here. Calls of active or inactive are those of the source. Unless noted, the call rests on the fitted dose curve; in most records, active means well fitted curve in the direction sought with a large enough effect in the repeat runs; inconclusive means weak or mixed curves; inactive means flat fitted curve, though single readings scatter.

How the values were obtained:
[1] = qHTS assay to test for compound auto fluorescence at 535 nm (green) in HEK293 cells (AID 720680)
[2] = qHTS assay to test for compound auto fluorescence at 460 nm (blue) in HEK293 cell free culture (AID 720681)
In short: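 Compounds were added to cell-free DMEM with 10% FBS and fluorescence read directly. The blue channel used 405 nm excitation and 460 nm emission, with triamterene as the reference fluorophore.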

[3] = qHTS assay to test for compound auto fluorescence at 535 nm (green) in HEK293 cell free culture (AID 720682)
In short: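 Compounds were pin-transferred into cell-free DMEM with 10% FBS, and green fluorescence was read at excitation 485 nm and emission 535 nm. Intensities were expressed as fluorescein-equivalent values.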

[4] = qHTS assay to test for compound auto fluorescence at 590 nm (red) in HEK293 cell free culture (AID 720683)
In short: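 Cell-free wells of DMEM with 10% FBS received compound, and intrinsic fluorescence was read at excitation/emission 540/590 nm. Values expressed as equivalence to Rose Bengal sodium.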

[5] = qHTS assay to test for compound auto fluorescence at 590 nm (red) in HepG2 cell free culture (AID 720684)
In short: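 Compound was pinned into wells holding MEM with 10% FBS and no cells, and red fluorescence was read at Ex/Em 540/590 nm. Signal is expressed as auto fluorescence equivalency relative to Rose Bengal sodium.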

[6] = qHTS assay to test for compound auto fluorescence at 460 nm (blue) in HepG2 cell free culture (AID 720685)
In short: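 Compound (23 nL) or DMSO pinned into cell-free MEM with 10% FBS; blue fluorescence read at 405/460 nm excitation/emission, expressed as auto-fluorescence equivalency to triamterene.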

[7] = qHTS assay to test for compound auto fluorescence at 535 nm (green) in HepG2 cell free culture (AID 720686)
[8] = qHTS assay to test for compound auto fluorescence at 460 nm (blue) in HepG2 cells (AID 720687)
In short: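 HepG2 cells in MEM with 10% FBS, attached overnight at 37 C, were exposed to compound or DMSO for 1 hr at 37 C, 5% CO2. Blue fluorescence was read at 405/460 nm, with triamterene as reference fluorophore.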

[9] = biological target: Glucocorticoid receptor (Homo sapiens) (UniProt P04150); assay: qHTS assay to identify small molecule agonists of the glucocorticoid receptor (GR) signaling pathway (AID 720691; active means well fitted activation curve with a large enough effect in the signal ratio in the repeat runs, not every such curve was filed as active; the % refers to the signal ratio; further: potency means the concentration at half of the fitted maximal effect)
In short: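 Fluorescence intensity from LiveBLAzer B/G FRET substrate (2 h, room temperature) reports beta-lactamase expression driven by the glucocorticoid response element in GR-bla HeLa cells after 18 h compound exposure at 37 C.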

[10] = biological target: Glucocorticoid receptor (Homo sapiens) (UniProt P04150); assay: qHTS assay to identify small molecule antagonists of the glucocorticoid receptor (GR) signaling pathway (AID 720692; active means well fitted inhibition curve with a large enough effect in the signal ratio in the repeat runs, not every such curve was filed as active; the % refers to the signal ratio; further: potency means the concentration at half of the fitted maximal effect)
In short: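 HeLa GR-bla cells; cmpd + dex 5 nM final, 18 h 37 C; LiveBLAzer B/G FRET substrate 2 h RT; fluorescence intensity read. Antagonist mode, qHTS.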

Chain of Glucocorticoid receptor (Homo sapiens) (P04150 whole entry, looked up): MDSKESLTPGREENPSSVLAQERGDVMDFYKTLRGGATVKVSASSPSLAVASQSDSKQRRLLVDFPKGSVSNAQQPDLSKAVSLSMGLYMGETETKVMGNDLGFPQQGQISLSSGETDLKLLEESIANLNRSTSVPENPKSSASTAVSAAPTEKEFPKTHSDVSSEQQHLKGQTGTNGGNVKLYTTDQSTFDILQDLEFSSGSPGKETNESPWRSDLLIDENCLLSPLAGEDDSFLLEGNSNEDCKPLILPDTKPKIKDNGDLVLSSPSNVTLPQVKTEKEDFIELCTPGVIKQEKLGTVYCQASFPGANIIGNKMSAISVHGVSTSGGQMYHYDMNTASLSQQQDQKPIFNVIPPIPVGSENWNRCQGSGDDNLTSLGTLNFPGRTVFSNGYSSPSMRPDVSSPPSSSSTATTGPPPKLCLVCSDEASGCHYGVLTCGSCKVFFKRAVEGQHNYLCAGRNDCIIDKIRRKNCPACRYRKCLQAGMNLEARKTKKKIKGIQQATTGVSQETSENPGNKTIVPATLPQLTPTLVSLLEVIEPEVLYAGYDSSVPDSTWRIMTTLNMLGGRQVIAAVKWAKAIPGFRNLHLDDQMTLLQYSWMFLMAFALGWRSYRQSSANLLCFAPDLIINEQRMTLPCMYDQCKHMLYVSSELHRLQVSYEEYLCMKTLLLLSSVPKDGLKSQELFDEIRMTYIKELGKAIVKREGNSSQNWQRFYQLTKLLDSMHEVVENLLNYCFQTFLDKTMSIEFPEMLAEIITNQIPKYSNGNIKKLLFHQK

Row | SMILES | outcome [1] | outcome [2] | outcome [3] | outcome [4] | outcome [5] | outcome [6] | outcome [7] | outcome [8] | Potency [9] | Potency [10]
1 | Cc1cccn2c(=O)c(-c3nnn[nH]3)cnc12 | inactive | inactive | inactive | inactive | inactive | inactive | inactive | inactive | inactive | inactive
2 | Cc1ccc(Cl)cc1Cl | inactive | inactive | inactive | inactive | inactive | inactive | inactive | inactive | inactive | inactive
3 | Cc1c(NC(C)C)c(=O)n(-c2ccccc2)n1C | inactive | inactive | inactive | inactive | inactive | inactive | inactive | inactive | inactive | inactive
4 | CC/C=C\CC/C=C/CO | inactive | inactive | inactive | inactive | inactive | inactive | inactive | inactive | inactive | inactive
5 | CCO/C([O-])=N/c1c[n+](N2CCOCC2)no1 | inactive | inactive | inactive | inactive | inactive | inactive | inactive | inactive |  | inactive
6 | O=c1cc(-c2ccccc2)oc2ccccc12 | inactive | inactive | inactive | inactive | inactive | inactive | inactive | inactive |  | 27.5 µM (active) and 14.3 µM (active)
7 | NC(=O)c1ccc(N)cc1 | inactive | inactive | inactive | inactive | inactive | inactive | inactive | inactive | inactive | inactive
8 | O=C1OC(=O)C2CCCCC12 (configuration not stated) | inactive | inactive | inactive | inactive | inactive | inactive | inactive | inactive |  | inactive
9 | NS(=O)(=O)c1cc(C(=O)O)cc(N2CCCC2)c1Oc1ccccc1 | inactive | inactive | inactive | inactive | inactive | inactive | inactive | inactive | 9.1 µM (active) | inactive
10 | CCOC(=O)c1c(C)n(C)c2ccc(O)cc12 | inactive | inactive | inactive | inactive | inactive | inactive | inactive | inactive |  | inactive
11 | N#Cc1ccc(C2CCCc3cncn32)cc1 (configuration not stated) | inactive | inactive | inactive | inactive | inactive | inactive | inactive | inactive |  | inactive
12 | CCN(CC)CCNC(=O)c1cc(S(C)(=O)=O)ccc1OC | inactive | inactive | inactive | inactive | inactive | inactive | inactive | inactive | inactive | inactive
13 | O=C(O)c1ccccc1OP(=O)(O)O | inactive | inactive | inactive | inactive | inactive | inactive | inactive | inactive | inactive | inactive
14 | CC(C)OC(=O)c1ccccc1 | inactive | inactive | inactive | inactive | inactive | inactive | inactive | inactive | inactive | inactive
15 | CO[Si](CCCOCC1CO1)(OC)OC (configuration not stated) | inactive | inactive | inactive | inactive | inactive | inactive | inactive | inactive | inactive | inactive
16 | CCO[Si](CCC1CCC2OC2C1)(OCC)OCC (configuration not stated) | inactive | inactive | inactive | inactive | inactive | inactive | inactive | inactive | inactive | inactive
17 | CCOC(=O)CCC(C)=O | inactive | inactive | inactive | inactive | inactive | inactive | inactive | inactive |  | inactive
18 | N=c1nc(N2CCCCC2)cc(N)n1O | inactive | inactive | inactive | inactive | inactive | inactive | inactive | inactive | inactive | inactive
19 | Nc1c[n+](N2CCOCC2)no1 | inactive | inactive | inactive | inactive | inactive | inactive | inactive | inactive | inactive | inactive
20 | c1cnc(N2CCN(Cc3ccc4c(c3)OCO4)CC2)nc1 | inactive | inactive | inactive | inactive | inactive | inactive | inactive | inactive | inactive | inactive
21 | CC(C[N+](C)(C)C)OC(N)=O (configuration not stated) | inactive | inactive | inactive | inactive | inactive | inactive | inactive | inactive |  | inactive
22 | Brc1c(NC2=NCCN2)ccc2nccnc12 | inactive | inactive | inactive | inactive | inactive | inactive | inactive | inactive | inactive | inactive
23 | C[N+](C)(C)CC(O)CC(=O)[O-] (configuration not stated) | inactive | inactive | inactive | inactive | inactive | inactive | inactive | inactive |  | inactive
24 | CC(C)(C)c1nnc(NS(=O)(=O)c2ccccc2)s1 | inactive | inactive | inactive | inactive | inactive | inactive | inactive | inactive | inactive | inactive
25 | CCn1nc(C(=O)O)c(=O)c2cc3c(cc21)OCO3 | inactive | inactive | inactive | inactive | inactive | inactive | inactive | inactive | inactive | inactive
